# Publication PMC7862700, “An all-to-all approach to the identification of sequence-specific readers for epigenetic DNA modifications on cytosine”
# Assays:
# Test in all cases: DAPPL (digital affinity profiling via proximity ligation, sequencing); 10 mM Tris-HCl pH 7.5, 50 mM NaCl, 1 mM DTT, 4% glycerol, room temperature, 30 min; GST-TFs on glutathione beads, 16-mer random dsDNA library, 0.1% formaldehyde crosslink after washing; high values mean tight binding
# FLI1 = target: T1, FLI1 (Homo sapiens, UniProt Q01543 1-452); conditions: protein: recombinant; tags: N-terminal GST; dsDNA, one strand shown
# T1 sequence: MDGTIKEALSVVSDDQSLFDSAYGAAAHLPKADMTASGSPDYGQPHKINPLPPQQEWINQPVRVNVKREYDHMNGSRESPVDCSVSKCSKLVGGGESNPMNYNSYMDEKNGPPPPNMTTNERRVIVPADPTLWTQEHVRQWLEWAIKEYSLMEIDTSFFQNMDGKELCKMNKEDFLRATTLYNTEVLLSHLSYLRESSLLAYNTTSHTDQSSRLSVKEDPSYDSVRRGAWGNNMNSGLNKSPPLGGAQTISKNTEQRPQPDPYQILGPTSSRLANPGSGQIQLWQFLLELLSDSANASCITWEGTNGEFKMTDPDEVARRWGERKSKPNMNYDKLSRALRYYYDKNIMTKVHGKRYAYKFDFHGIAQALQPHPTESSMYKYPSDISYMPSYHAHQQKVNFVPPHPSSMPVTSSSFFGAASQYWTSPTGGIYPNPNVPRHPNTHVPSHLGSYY
# Procedure, shortened: (§1)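 Pools were built from human transcription factors expressed in yeast as GST fusions, captured on glutathione beads and DNA-barcoded, along with a tag-only sample. Incubation with 200 nmole of a 16-mer random double-stranded DNA library lasted 30 min at room temperature in Tris/NaCl/DTT/glycerol buffer, and was followed by washing, 0.1% formaldehyde crosslinking, proximity ligation, PCR amplification and Illumina NextSeq500 sequencing. Binding signal is the quotient of each hexamer's read frequency for a factor and its frequency for the tag-only sample.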
# ELK1 = target: T2, ELK1 (Homo sapiens, UniProt P19419 1-428); conditions: protein: recombinant; tags: N-terminal GST; dsDNA, one strand shown
# T2 sequence: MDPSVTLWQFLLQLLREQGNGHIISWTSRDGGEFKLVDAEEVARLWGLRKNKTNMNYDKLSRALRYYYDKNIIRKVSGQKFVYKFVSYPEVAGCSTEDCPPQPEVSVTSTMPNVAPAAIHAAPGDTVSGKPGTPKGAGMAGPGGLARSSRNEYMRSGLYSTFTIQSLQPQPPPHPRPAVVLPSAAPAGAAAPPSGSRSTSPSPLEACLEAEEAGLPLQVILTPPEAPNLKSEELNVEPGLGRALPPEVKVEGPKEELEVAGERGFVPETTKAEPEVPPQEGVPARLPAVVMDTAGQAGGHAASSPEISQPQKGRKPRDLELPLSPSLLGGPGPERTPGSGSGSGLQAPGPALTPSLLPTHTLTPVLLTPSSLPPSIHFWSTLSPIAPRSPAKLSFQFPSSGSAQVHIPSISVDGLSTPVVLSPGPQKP
# Procedure, shortened: as §1
# GABPA = target: T3, GABPA (Homo sapiens, UniProt Q06546 1-454); conditions: protein: recombinant; tags: N-terminal GST; dsDNA, one strand shown
# T3 sequence: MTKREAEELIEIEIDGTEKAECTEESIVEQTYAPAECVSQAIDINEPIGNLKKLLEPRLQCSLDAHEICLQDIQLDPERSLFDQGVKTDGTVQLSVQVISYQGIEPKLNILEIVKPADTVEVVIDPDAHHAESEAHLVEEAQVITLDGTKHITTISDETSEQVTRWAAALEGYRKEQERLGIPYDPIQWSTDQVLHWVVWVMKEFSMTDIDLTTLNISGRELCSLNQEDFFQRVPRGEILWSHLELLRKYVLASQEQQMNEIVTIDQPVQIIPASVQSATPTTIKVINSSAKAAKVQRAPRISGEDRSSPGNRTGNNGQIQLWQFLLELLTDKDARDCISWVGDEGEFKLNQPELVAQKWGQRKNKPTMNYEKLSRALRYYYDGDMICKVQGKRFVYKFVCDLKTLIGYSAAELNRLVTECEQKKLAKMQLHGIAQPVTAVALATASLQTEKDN
# Procedure, shortened: as §1
# ERG = target: T4, ERG (Homo sapiens, UniProt P11308 1-479); conditions: protein: recombinant; tags: N-terminal GST; dsDNA, one strand shown
# T4 sequence: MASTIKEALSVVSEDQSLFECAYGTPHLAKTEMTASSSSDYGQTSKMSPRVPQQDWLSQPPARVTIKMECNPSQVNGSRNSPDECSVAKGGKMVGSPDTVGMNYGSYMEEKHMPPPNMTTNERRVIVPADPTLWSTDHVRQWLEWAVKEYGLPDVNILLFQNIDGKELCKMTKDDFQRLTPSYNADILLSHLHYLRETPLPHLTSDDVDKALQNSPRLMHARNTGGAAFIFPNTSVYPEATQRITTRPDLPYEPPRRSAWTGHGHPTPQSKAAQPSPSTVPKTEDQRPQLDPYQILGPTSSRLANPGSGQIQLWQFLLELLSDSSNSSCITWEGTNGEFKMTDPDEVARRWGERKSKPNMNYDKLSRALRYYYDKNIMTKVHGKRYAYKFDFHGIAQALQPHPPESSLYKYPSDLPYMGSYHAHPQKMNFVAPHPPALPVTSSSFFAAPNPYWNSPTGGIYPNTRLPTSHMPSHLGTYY
# Procedure, shortened: as §1
# ELF1 = ELF1 (Homo sapiens, UniProt P32519 1-619); conditions: protein: recombinant; tags: N-terminal GST; dsDNA, one strand shown
# Procedure, shortened: as §1
# EHF = target: T5, EHF (Homo sapiens, UniProt Q9NZC4 1-300); conditions: protein: recombinant; tags: N-terminal GST; dsDNA, one strand shown
# T5 sequence: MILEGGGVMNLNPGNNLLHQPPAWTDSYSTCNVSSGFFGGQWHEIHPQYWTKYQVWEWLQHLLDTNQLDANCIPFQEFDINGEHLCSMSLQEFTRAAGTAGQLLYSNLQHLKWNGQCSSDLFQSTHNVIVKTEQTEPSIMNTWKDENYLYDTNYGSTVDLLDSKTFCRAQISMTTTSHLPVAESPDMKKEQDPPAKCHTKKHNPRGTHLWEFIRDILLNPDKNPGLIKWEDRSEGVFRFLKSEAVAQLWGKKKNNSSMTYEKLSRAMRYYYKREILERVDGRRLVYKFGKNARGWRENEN
# Procedure, shortened: as §1
# SPI1 = SPI1 (Homo sapiens, UniProt P17947 1-270); conditions: protein: recombinant; tags: N-terminal GST; dsDNA, one strand shown
# Procedure, shortened: as §1
# SPIB = SPIB (Homo sapiens, UniProt Q01892 1-262); conditions: protein: recombinant; tags: N-terminal GST; dsDNA, one strand shown
# Procedure, shortened: as §1
# ELK3 = target: T6, ELK3 (Homo sapiens, UniProt P41970 1-407); conditions: protein: recombinant; tags: N-terminal GST; dsDNA, one strand shown
# T6 sequence: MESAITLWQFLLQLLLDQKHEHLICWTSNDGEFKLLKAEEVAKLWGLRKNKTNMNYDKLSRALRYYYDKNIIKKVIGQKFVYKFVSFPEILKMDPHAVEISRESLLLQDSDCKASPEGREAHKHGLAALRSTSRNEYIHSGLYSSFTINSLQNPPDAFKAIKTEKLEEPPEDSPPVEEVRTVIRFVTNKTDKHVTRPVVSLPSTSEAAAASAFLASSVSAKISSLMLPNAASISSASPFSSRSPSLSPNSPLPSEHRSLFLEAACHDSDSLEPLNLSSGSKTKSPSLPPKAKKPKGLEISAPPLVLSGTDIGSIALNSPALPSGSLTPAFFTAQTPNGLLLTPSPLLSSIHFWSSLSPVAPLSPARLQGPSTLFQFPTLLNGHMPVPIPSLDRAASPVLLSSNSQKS
# Procedure, shortened: as §1
# FEV = target: T7, FEV (Homo sapiens, UniProt Q99581 1-238); conditions: protein: recombinant; tags: N-terminal GST; dsDNA, one strand shown
# T7 sequence: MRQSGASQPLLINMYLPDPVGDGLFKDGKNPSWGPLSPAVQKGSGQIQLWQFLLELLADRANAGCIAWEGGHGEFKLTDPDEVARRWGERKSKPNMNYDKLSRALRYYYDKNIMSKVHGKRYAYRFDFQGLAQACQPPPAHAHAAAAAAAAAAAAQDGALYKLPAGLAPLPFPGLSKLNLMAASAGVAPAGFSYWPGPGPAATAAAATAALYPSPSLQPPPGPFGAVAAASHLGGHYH
# Procedure, shortened: as §1
# ETV5 = ETV5 (Homo sapiens, UniProt P41161 1-510); conditions: protein: recombinant; tags: N-terminal GST; dsDNA, one strand shown
# Procedure, shortened: as §1
# HSF1 = HSF1 (Homo sapiens, UniProt Q00613 1-529); conditions: protein: recombinant; tags: N-terminal GST; chain copies: 3; dsDNA, one strand shown
# Procedure, shortened: as §1
# SPIC = target: T8, SPIC (Homo sapiens, UniProt Q8N5J4 1-248); conditions: protein: recombinant; tags: N-terminal GST; dsDNA, one strand shown
# T8 sequence: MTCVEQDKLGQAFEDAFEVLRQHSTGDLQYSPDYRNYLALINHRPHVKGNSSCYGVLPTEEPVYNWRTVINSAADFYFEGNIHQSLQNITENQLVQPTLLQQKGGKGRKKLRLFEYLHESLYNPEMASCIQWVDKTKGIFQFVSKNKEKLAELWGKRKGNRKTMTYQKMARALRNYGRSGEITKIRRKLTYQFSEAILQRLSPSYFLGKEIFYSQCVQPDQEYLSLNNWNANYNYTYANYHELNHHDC
# Procedure, shortened: as §1
# ELF4 = ELF4 (Homo sapiens, UniProt Q99607 1-663); conditions: protein: recombinant; tags: N-terminal GST; dsDNA, one strand shown
# Procedure, shortened: as §1
# ELK4 = target: T9, ELK4 (Homo sapiens, UniProt P28324-2 1-405); conditions: protein: recombinant; tags: N-terminal GST; dsDNA, one strand shown
# T9 sequence: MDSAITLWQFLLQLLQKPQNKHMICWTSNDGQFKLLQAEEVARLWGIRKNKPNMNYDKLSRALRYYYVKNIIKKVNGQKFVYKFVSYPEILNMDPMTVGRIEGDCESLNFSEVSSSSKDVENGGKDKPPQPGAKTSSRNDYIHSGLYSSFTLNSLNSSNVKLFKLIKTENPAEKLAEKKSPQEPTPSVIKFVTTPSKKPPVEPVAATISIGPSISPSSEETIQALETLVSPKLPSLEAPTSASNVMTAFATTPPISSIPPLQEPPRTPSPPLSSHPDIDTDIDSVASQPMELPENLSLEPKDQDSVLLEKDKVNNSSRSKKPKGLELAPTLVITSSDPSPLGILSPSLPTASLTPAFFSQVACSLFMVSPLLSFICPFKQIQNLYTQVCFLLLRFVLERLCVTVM
# Procedure, shortened: as §1
# ETV2 = target: T10, ETV2 (Homo sapiens, UniProt O00321 1-342); conditions: protein: recombinant; tags: N-terminal GST; dsDNA, one strand shown
# T10 sequence: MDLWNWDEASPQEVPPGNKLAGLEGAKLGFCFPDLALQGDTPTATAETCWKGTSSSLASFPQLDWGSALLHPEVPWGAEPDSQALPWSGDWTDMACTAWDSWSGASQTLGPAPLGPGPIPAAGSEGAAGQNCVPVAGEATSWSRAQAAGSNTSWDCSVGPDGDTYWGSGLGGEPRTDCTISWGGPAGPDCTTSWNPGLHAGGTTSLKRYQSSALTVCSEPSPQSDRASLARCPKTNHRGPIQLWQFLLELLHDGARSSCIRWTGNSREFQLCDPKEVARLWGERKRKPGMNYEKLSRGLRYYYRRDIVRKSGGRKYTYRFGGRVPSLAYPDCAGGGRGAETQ
# Procedure, shortened: as §1
# ELF3 = target: T11, ELF3 (Homo sapiens, UniProt P78545 1-371); conditions: protein: recombinant; tags: N-terminal GST; dsDNA, one strand shown
# T11 sequence: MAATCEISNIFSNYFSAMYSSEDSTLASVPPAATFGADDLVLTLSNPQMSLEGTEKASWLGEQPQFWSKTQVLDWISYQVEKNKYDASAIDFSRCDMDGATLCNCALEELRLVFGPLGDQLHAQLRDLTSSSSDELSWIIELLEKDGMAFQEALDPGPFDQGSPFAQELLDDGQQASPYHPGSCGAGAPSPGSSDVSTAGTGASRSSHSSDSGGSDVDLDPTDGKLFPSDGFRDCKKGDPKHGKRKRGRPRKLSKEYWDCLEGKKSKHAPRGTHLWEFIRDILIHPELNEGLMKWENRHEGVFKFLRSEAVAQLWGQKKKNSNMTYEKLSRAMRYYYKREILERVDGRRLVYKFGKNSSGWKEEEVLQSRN
# Procedure, shortened: as §1
# CRX = CRX (Homo sapiens, UniProt O43186 1-299); conditions: protein: recombinant; tags: N-terminal GST; dsDNA, one strand shown
# Procedure, shortened: as §1
# ETV1 = ETV1 (Homo sapiens, UniProt P50549 1-477); conditions: protein: recombinant; tags: N-terminal GST; dsDNA, one strand shown
# Procedure, shortened: as §1
# HSF1, sequence (Q00613 whole entry): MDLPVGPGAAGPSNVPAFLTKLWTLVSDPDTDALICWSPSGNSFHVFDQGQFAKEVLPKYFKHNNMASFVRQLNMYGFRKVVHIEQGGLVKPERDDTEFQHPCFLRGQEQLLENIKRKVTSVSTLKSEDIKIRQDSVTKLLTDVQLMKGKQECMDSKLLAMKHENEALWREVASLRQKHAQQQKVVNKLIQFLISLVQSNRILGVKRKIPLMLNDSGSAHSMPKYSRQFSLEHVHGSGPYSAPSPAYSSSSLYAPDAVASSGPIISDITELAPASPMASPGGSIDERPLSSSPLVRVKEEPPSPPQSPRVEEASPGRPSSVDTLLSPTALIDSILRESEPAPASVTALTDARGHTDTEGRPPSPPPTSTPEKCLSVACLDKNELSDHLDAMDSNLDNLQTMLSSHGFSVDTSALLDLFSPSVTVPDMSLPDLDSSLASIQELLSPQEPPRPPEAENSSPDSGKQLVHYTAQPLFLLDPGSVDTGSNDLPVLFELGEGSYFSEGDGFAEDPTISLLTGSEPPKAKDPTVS
# ELF1, sequence (P32519 whole entry): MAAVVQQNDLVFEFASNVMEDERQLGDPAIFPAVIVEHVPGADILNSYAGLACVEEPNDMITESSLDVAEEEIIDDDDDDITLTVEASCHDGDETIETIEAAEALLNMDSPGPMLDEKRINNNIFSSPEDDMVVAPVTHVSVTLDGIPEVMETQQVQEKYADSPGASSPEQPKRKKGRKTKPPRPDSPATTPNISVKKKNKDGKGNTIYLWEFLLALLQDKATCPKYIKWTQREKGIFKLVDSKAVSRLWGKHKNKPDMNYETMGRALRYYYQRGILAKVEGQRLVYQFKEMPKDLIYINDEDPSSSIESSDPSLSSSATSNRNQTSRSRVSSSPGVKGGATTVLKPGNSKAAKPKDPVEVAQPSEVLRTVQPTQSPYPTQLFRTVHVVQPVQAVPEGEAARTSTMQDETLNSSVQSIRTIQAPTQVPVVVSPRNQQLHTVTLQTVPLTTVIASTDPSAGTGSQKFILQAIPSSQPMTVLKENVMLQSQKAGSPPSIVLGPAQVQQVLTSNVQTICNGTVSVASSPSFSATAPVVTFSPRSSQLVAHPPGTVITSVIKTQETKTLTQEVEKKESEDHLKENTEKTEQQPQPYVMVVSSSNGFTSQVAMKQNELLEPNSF
# ETV5, sequence (P41161 whole entry): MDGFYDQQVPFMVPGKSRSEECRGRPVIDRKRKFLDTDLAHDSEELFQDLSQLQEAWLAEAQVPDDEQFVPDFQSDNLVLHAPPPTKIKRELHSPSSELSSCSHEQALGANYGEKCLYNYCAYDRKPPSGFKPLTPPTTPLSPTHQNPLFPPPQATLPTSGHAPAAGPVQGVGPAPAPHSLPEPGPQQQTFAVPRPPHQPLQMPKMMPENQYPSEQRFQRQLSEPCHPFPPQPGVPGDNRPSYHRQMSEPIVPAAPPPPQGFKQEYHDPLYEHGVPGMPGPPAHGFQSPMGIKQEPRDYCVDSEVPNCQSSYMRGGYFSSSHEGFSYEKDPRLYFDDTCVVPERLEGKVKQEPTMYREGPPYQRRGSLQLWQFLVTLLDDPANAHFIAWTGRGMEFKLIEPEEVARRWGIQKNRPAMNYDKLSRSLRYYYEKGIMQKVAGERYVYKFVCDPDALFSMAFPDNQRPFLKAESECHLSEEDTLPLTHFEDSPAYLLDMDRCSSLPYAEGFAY
# SPIB, sequence (Q01892 whole entry): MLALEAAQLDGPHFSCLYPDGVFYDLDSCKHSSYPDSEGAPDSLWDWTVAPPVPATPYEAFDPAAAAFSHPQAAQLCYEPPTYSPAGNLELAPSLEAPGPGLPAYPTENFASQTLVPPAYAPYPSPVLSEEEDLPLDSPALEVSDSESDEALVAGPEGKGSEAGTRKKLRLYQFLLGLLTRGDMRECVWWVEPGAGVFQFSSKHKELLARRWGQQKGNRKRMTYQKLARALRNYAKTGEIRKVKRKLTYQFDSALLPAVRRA
# ELF4, sequence (Q99607 whole entry): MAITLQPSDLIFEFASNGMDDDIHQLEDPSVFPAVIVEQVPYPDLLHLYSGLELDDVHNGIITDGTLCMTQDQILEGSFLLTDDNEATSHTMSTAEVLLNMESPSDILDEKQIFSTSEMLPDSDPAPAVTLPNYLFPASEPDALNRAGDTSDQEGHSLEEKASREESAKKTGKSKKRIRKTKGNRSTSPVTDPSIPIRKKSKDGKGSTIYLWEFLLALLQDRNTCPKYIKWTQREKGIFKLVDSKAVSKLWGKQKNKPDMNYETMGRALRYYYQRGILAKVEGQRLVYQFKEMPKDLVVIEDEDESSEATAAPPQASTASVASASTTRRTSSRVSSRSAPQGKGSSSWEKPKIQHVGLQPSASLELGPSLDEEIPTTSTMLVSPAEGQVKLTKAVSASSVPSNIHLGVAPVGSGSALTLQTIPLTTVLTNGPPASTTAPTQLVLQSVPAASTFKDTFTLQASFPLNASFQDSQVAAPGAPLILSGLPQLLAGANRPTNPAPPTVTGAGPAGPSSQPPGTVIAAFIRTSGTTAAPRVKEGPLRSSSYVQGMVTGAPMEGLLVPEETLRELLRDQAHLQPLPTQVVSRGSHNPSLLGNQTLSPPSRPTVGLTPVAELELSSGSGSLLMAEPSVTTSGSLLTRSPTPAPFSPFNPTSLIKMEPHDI
# ETV1, sequence (P50549 whole entry): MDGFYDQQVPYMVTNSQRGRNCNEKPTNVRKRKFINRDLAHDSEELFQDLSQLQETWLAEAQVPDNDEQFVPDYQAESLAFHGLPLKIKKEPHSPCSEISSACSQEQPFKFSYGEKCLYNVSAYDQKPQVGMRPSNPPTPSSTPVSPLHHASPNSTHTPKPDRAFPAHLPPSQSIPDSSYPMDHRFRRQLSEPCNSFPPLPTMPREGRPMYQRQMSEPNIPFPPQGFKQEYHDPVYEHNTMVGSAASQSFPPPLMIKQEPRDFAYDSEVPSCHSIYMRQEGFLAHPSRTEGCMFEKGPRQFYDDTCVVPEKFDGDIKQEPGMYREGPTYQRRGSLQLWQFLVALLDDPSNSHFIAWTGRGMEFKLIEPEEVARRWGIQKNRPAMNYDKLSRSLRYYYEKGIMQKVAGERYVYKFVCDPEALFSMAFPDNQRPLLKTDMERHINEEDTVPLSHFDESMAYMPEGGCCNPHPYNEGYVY
# CRX, sequence (O43186 whole entry): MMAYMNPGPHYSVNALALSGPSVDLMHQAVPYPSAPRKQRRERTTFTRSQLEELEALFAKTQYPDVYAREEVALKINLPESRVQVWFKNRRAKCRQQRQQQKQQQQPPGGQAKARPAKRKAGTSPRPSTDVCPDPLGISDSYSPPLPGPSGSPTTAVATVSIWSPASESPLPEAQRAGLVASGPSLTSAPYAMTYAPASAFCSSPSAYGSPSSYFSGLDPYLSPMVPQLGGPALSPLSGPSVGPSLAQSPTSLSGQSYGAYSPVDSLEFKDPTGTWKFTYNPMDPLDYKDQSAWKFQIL
sequence,measurement,setting,value
GATCCC,binding signal,FLI1,"1.16 fold enrichment (6-mer frequency, TF over GST control)"
same,binding signal,ELK1,"1.16 fold enrichment (6-mer frequency, TF over GST control)"
same,binding signal,GABPA,"1.15 fold enrichment (6-mer frequency, TF over GST control)"
same,binding signal,ERG,"1.23 fold enrichment (6-mer frequency, TF over GST control)"
same,binding signal,ELF1,"1.27 fold enrichment (6-mer frequency, TF over GST control)"
same,binding signal,EHF,"1.17 fold enrichment (6-mer frequency, TF over GST control)"
same,binding signal,SPI1,"1.11 fold enrichment (6-mer frequency, TF over GST control)"
same,binding signal,SPIB,"1.17 fold enrichment (6-mer frequency, TF over GST control)"
same,binding signal,ELK3,"1.14 fold enrichment (6-mer frequency, TF over GST control)"
same,binding signal,FEV,"1.18 fold enrichment (6-mer frequency, TF over GST control)"
same,binding signal,ETV5,"1.13 fold enrichment (6-mer frequency, TF over GST control)"
same,binding signal,HSF1,"1.22 fold enrichment (6-mer frequency, TF over GST control)"
same,binding signal,SPIC,"1.22 fold enrichment (6-mer frequency, TF over GST control)"
same,binding signal,ELF4,"1.26 fold enrichment (6-mer frequency, TF over GST control)"
same,binding signal,ELK4,"1.2 fold enrichment (6-mer frequency, TF over GST control)"
same,binding signal,ETV2,"1.23 fold enrichment (6-mer frequency, TF over GST control)"
same,binding signal,ELF3,"1.18 fold enrichment (6-mer frequency, TF over GST control)"
same,binding signal,CRX,"1.32 fold enrichment (6-mer frequency, TF over GST control)"
same,binding signal,ETV1,"1.22 fold enrichment (6-mer frequency, TF over GST control)"
